Columns and labels:
[1] = test system: P. falciparum NF54-pfs16-GFP early (I-III) stage gametocytes; experiment: relative % inhibition of viable gametocyte number; higher = more gametocytocidal; conditions: stage: early (I-III) gametocyte, incubation 72 h
In short: (§1)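 NF54 pfs16-GFP gametocytes, magnet-isolated at early (I/IIa, day 2) or late (day 8) stage, were plated at 10% parasitaemia, 0.1% haematocrit in 384-well poly-D-lysine imaging plates with compound in duplicate at 5 or 0.5 µM. Plates were incubated 72 h at 37°C, 5% CO2, 5% O2, then overnight with MitoTracker Red. Confocal imaging counted elongated GFP objects with MitoTracker signal above cut-off as viable gametocytes. Relative inhibition was normalised to in-plate vehicle and positive-control wells.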

[2] = test system: P. falciparum NF54-pfs16-GFP late (IV-V) stage gametocytes; experiment: as above; conditions: stage: late (IV-V) gametocyte, incubation 72 h
In short: as §1

| SMILES | relative % inhibition ([1]; 0.5 µM) | relative % inhibition ([1]; 5 µM) | relative % inhibition ([2]; 0.5 µM) | relative % inhibition ([2]; 5 µM) |
| --- | --- | --- | --- | --- |
| O=C(NC1CCN(Cc2ccccc2)CC1)c1cc(-c2cccnc2)nc2ccc(Cl)cc12 | 3.2% | 46.2% | -30.4% | -0.963% |
| COc1ccc(-c2cc3c(nn2)-c2ccccc2C3=O)cc1 | -10.8% | 81.1% | 87.4% | 96.1% |
| CN(C)c1ccc(-c2nc3cc(N)ccc3[nH]2)cc1 | -6.62% | 18.8% | -13.1% | -10.8% |
| Cc1ccc(Nc2nc(N)c3ccccc3n2)cc1Cl | -26.6% | 24.5% | 22.5% | 38.4% |
| O=C(Cc1ccccc1)NC(c1ccc(Cl)cc1)c1c(O)ccc2ccccc12 (centres undefined) | 14.2% | 104% | 1.94% | 27.6% |
| CCN1CCN(Cc2ccc(NC(=O)c3cc4ccc5cccnc5c4[nH]3)cc2)CC1 | 21.1% | 59.1% | -6.9% | 3.45% |
| CCOc1ccc(N2C(N)=NC(N)=NC2(C)C)cc1 | 3.66% | -20.1% | -17.5% | -10.7% |
| O=C(NC1CCN(Cc2ccccc2)CC1)c1cc(C(=O)NC2CCN(Cc3ccccc3)CC2)cc(C(=O)NC2CCN(Cc3ccccc3)CC2)c1 | 20.3% | 82% | 0.475% | 31.9% |
| Cc1ccc(S(=O)(=O)c2c(COC(=O)c3cccc(C)c3)c(-c3ccccc3)nn2C)cc1 | -3.57% | 37.5% | 18.5% | 20.4% |
| CCOc1ccccc1NC(=O)CN1CCN(C(=O)c2ccco2)CC1 | 11.3% | 9% | -18.2% | -2.45% |
| Clc1ccc2[nH]c3c(NCCCN4CCOCC4)ncnc3c2c1 | 61.4% | 97.5% | 12.4% | 17.7% |
| CN1c2ccccc2N(C)C1c1ccc2c(c1)OCO2 | 0.225% | -13.6% | 28.6% | -1.98% |
| COc1cc(C(=O)ON=C(N)Cc2cccc3ccccc23)cc(OC)c1OC | -8.44% | 74.1% | 2% | 82.3% |
| Cn1c(=O)c2cc(C(=O)NCCCN3CCCCCC3)sc2c2ccccc21 | 13.6% | 27.4% | -1.01% | -0.0726% |
| Cc1cccc(-n2ncc3c(=O)[nH]c(-n4nc(C)cc4NC(=O)c4cc5ccccc5o4)nc32)c1 | -5.22% | 49% | 100% | 102% |
| CN(C)c1ccc(C=Cc2nc(=O)c3ccccc3o2)cc1 | -10.1% | -23% | 27.4% | 88.2% |
| Cc1cc(NC(=O)c2cccc(C(F)(F)F)c2)n(-c2nc(-c3ccc4c(c3)OCO4)cs2)n1 | -23.4% | -25.9% | 18.8% | 10.5% |
| COc1ccc2c(c1)C1(Nc3ccccc3-c3nc4ccccc4n31)C(=O)N2 (centres undefined) | 55.7% | 84.8% | 37.6% | 63.5% |

| SMILES | relative % inhibition ([1]; 0.5 µM) | relative % inhibition ([1]; 5 µM) | relative % inhibition ([2]; 0.5 µM) | relative % inhibition ([2]; 5 µM) |
| --- | --- | --- | --- | --- |
| CCOC(=O)c1c(C)n(-c2ccccc2)c2ccc(OC(=O)c3cc(OC)c(OC)c(OC)c3)cc12 | 17.7% | -2.44% | -15.1% | -2.38% |
| FC(F)(F)c1cccc(CNC2CCN(CCc3ccccc3)CC2)c1 | -2.89% | 82.2% | 1.32% | -17.4% |
| CN(C)c1ccc(C(O)(c2ccc(N(C)C)cc2)c2ccc(N(C)C)cc2)cc1 | 81.4% | -12.4% | 102% | 103% |
| COc1ccc(CNC(=O)c2cc3c(=O)n4ccccc4nc3n(CCc3ccccc3)c2=N)cc1 | 2.74% | 56.6% | -16.6% | -9.45% |
| COc1ccc(C=C2SC(Nc3ccccc3)=NC2=O)cc1 | 11.7% | 17.7% | 47.2% | 61.6% |
| CCCCCCn1c(=N)n(CC(O)COc2cccc(C)c2)c2ccccc21 (centres undefined) | 23% | 52% | -12.2% | 103% |
| CCc1c(C)c(=N)c2ccccc2n1C | -1.08% | 8.52% | -17.1% | -7.51% |
| Cn1c(=O)n(C)c2cc(CNCCNc3ccnc4cc(Cl)ccc34)ccc21 | 86.6% | 29.6% | 37.6% | 90.2% |
| CC(C)(C)CC(C)(C)NCC(O)COc1ccc(Cl)cc1Cl (centres undefined) | 34.8% | 92.4% | 90.2% | 114% |
| CC(C)=CCN1CCC(C(=O)Nc2ccc(-c3nc4ccccc4[nH]3)cc2)CC1 | 3.42% | 74.1% | 16.4% | -15.7% |
| Cc1ccc(F)cc1NC(=O)c1cc(Cl)ccc1Nc1ccccc1 | 23.8% | 73.8% | 23.8% | 46.8% |
| CCn1c2c(c(=N)c3c1CCC3)CCCC2 | -1.17% | 25.3% | 10.1% | -7.91% |
| Cc1cccc(Nc2nc(N)c3ccccc3n2)c1 | -18.5% | -18.1% | -5.43% | 5.81% |
| COc1ccc(CN2CCCC(C(=O)c3ccc(C(F)(F)F)cc3)C2)c(O)c1 (centres undefined) | -2.13% | 93.7% | 14.8% | 16.7% |
| Cc1ccccc1OCCSc1nc2ccc(NC(=O)c3ccccc3)cc2s1 | 24.2% | 20.2% | 2.82% | 12.9% |
| COc1ccc(Nc2cc(C)nc(NCc3ccccc3)n2)cc1 | -3.8% | 26.6% | -3.1% | 36% |
| O=C(Nc1nc(-c2ccccn2)cs1)c1ccccc1Br | 10.8% | 93.2% | -7.93% | 68.6% |
| CCCN(CCC)CC(O)COc1ccccc1C(=O)Nc1ccccc1 (centres undefined) | 22.5% | 101% | 34.9% | 65.1% |

— the supplement of paper PMC3842684
